# Test results reported in PubChem BioAssay (NCI).
# The panel holds about 83,000 compounds, 20% with a hit somewhere; the sample as a whole holds those more often.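 Single-concentration screen, 48 h exposure, 96-well plates. Endpoint: percent growth. Below 10 = active.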 Active and inactive are the calls of the source.
# System: MDA-MB-468 breast
# Experiment: NCI-60 one-dose screen, 48 h (100 = growth as untreated, 0 = no growth, -100 = all killed)
# Settings: 10 µM unless noted
row,Structure (SMILES),growth
1,C/C=C/C=N/NC(=S)Nc1ccccc1,107% (inactive)
2,CCOC(=O)c1nn(-c2ccccc2)c(=O)c2c(N)c(C#N)c(-c3cccs3)cc12,69.9% (inactive)
3,CNC(=O)c1cc(Oc2ccc(NC(=O)Nc3ccc(Cl)c(C(C)(C)C)c3)c(F)c2)ccn1,7.76% (active)
4,CCCCCCc1cc2cc(-c3nc4ccccc4[nH]3)c(=Nc3ccccc3C)oc2cc1O,-5.99% (active)
